HCV inh – blocks hepatitis C virus; Huh7.5.1 HCVcc-Cre infection, luciferase reporter, 44 h; AID 651820; Potency, µM (highest dose often 41.8 µM), hits mostly inhibitors; actives 3.4% (n = 340,000)
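Reporter virus HCVcc-Cre (~0.5 moi) infects cells exposed to compound; seeding density 1,000 cells/well with 4 h settling beforehand. Luminescence, 15 sec read, taken 44 h post-infection following a 15 min RT substrate incubation.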
VACV mCherry inh – vaccinia inhibition (mCherry reporter); AID 720579; Vaccinia virus mCherry reporter infection, fluorescence; Potency, µM (series often up to 36.5 µM), hits mostly inhibitors; actives 0.63% (n = 310,000); calls by dose curve; tested in A549 cells; also: nearly all actives have a fitted effect of over 35% in size
HCMV antiviral – human cytomegalovirus inhibition | HFF cells, HCMV-luciferase reporter, 72 h; hits give low values | activity change, negative = inhibition, % at 57.5 µM | actives 4.5% (n = 410,000) | AID 1259415; in the data active = activity change below about -60%; inconclusive = no clear call, values can overlap the other calls; inactive = above about -39%
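Human foreskin fibroblasts infected with luciferase-reporter HCMV at MOI 1 PFU/cell, compounds at two doses. Luciferase measured 72 h post infection; normalized to buffer-only basal and Salinomycin (10uM) controls.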
LASV entry inh – blocks Lassa virus binding to or entry into cells | actives 1.2% (n = 300,000) | Potency, µM (titrated, usually from 37.9 µM), most hits filed as inhibitors | AID 540256 | Lassa virus pseudotype entry inhibition, cell reporter; calls by dose curve; tested in HEK293 cells; also: nearly all actives have a fitted effect of over 50% in size
VACV Venus inh – inhibitors of vaccinia virus (Venus reporter) | Vaccinia virus Venus reporter expression, fluorescence | Potency, µM (series often up to 36.5 µM), most hits filed as inhibitors | actives 0.46% (n = 330,000); calls by dose curve; tested in A549 cells; also: nearly all actives have a fitted effect of over 30% in size
Marburg entry inh – inhibitors of Marburg virus binding or cell entry | Marburg virus pseudotyped entry inhibition, cell reporter | Potency, µM (doses to about 37.8 µM), most hits filed as inhibitors | actives 1.8% (n = 300,000) | AID 540276; calls by dose curve; tested in HEK293 cells
HCV confirm – confirmation of hepatitis C virus inhibitors. Potency, µM (highest dose often 41.8 µM), actives largely listed as inhibitors. shares compounds with HCV inh. actives 78% (n = 640). AID 720575. HCVcc-Cre infectious virus cell assay, luciferase, inhibition; also: nearly all actives have a fitted effect of over 80% in size
HCV cytotox – host cell cytotoxicity counter-screen for HCV inhibitors; actives 22% (n = 640); shares compounds with HCV inh; Potency, µM (titrated, usually from 41.8 µM), most hits filed as inhibitors; HCV host cell line cytotoxicity counterscreen; AID 720576;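 also: 44 h compound exposure; nearly all actives have a fitted effect of over 55% in size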
A number is an active result; [ ] = another dose, or the depositor's remark. Sampled rows, rich in hits. Any-hit rate of the full collection: about 7.8%. Unless noted, calls follow the shape of the dose curve; as a rule, active = well fitted curve in the direction sought with a large enough effect; inconclusive = small, poorly fitted or top-dose-only effect, or another doubt; inactive = no such curve, though single readings can be large; an effect the other way counts as inactive or inconclusive.

Results for Cc1ccc(-n2nc3c(N4CCC(C(=O)N5CCN(C)CC5)CC4)nnc(C)c3c2C)cc1 ?
HCV inh: 4.5µM; HCMV antiviral: inconclusive; HCV confirm: 16µM; HCV cytotox: inactive

What do the screens show for `CC(C)(C)OC(=O)COc1cc(O)c2c(=O)cc(-c3ccccc3)oc2c1`?
HCV inh: inconclusive; HCMV antiviral: inconclusive; LASV entry inh: inconclusive; Marburg entry inh: inconclusive; HCV confirm: 28µM; HCV cytotox: inactive

What do the screens show for `COc1ccc(NC(=O)COC(=O)c2c3c(nc4ccccc24)CCCC3)cc1`?
HCV inh: inconclusive; VACV mCherry inh: inconclusive; HCMV antiviral: inactive; LASV entry inh: inconclusive; VACV Venus inh: inactive; Marburg entry inh: inconclusive

What do the screens show for `COc1cccc(-c2nc(-c3ccccn3)no2)c1OC`?
HCV inh: inconclusive; VACV mCherry inh: inactive; HCMV antiviral: inactive; LASV entry inh: inactive; VACV Venus inh: inactive; Marburg entry inh: inactive

Results for CC(C)(C)C1C/C(=C/c2ccccn2)C(=O)/C(=C/c2ccccn2)C1 (stereo not drawn) ?
HCV inh: 0.89µM; VACV mCherry inh: inconclusive; VACV Venus inh: inconclusive; HCV confirm: 1µM; HCV cytotox: 1.4µM

How did COc1cc(NC(=S)NCCCN2CCOCC2)c(OC)cc1Cl do in these assays?
HCV inh: inactive; VACV mCherry inh: inactive; HCMV antiviral: inactive; LASV entry inh: inactive; VACV Venus inh: inactive; Marburg entry inh: inconclusive

What do the screens show for `Cc1ccc(C)c(NC(=S)NC(NC(=O)Cc2cccc3ccccc23)C(Cl)(Cl)Cl)c1` (stereo not drawn)?
HCV inh: 2.2µM; VACV mCherry inh: inconclusive; HCMV antiviral: -98; LASV entry inh: 7.9µM; VACV Venus inh: inconclusive; Marburg entry inh: 13µM; HCV confirm: 11µM; HCV cytotox: 31µM

How did COc1ccc(O[C@H]2C=C[C@@H](c3ccccc3)O[C@H]2COC(=O)CCC(C)=NO[C@@H](C)c2cc(-c3c(C)cc(C)cc3C)no2)cc1 do in these assays?
Marburg entry inh: inactive

How did COc1ccc(NC(=O)Cn2nnc(C(=O)NCCc3ccccc3)c2N)c(OC)c1 do in these assays?
HCV inh: inactive; VACV mCherry inh: inactive[7.34 µM]; HCMV antiviral: inconclusive; VACV Venus inh: inactive[7.34 µM]

What do the screens show for `Clc1cccc(-c2cc3nc4c(c(N5CCOCC5)n3n2)CCCC4)c1`?
HCV inh: inconclusive; VACV mCherry inh: inconclusive; HCMV antiviral: inactive; LASV entry inh: inactive; VACV Venus inh: inactive; Marburg entry inh: inconclusive; HCV confirm: 14µM; HCV cytotox: inactive

Results for CCc1ccc(NC(=O)CSc2nc(=O)n(Cc3cccnc3)c3c2CCC3)cc1 ?
VACV mCherry inh: inactive; HCMV antiviral: inactive; LASV entry inh: inactive; VACV Venus inh: inactive

What do the screens show for `CCN(CC)C(=O)CSc1nc2cc3c(cc2c(=O)n1Cc1ccc(OC)cc1)OCO3`?
HCV inh: inconclusive; VACV mCherry inh: inactive; HCMV antiviral: inconclusive; LASV entry inh: inconclusive; VACV Venus inh: inactive; Marburg entry inh: inactive; HCV confirm: 5.6µM; HCV cytotox: inactive

Results for O=C1/C(=C/c2ccccc2)C[C@@]2(O)[C@H]3Cc4ccc(O)c5c4[C@@]2(CCN3CC2CC2)C1O5 (stereo partly drawn) ?
HCV inh: 3.2µM; VACV mCherry inh: inconclusive; VACV Venus inh: 10µM; HCV confirm: 6.3µM; HCV cytotox: 10µM

How did O=C(CCCOc1ccc(Cl)cc1Cl)N/N=C/c1ccc(Cl)cc1 do in these assays?
HCV inh: inactive; VACV mCherry inh: inactive; HCMV antiviral: inactive; LASV entry inh: inconclusive; VACV Venus inh: inactive; Marburg entry inh: inconclusive

How did Cc1cccc(C)c1NC(=O)C(NS(=O)(=O)c1ccc2c(c1)CCC(=O)N2)c1ccccc1 (stereo not drawn) do in these assays?
VACV mCherry inh: inactive; HCMV antiviral: inactive; LASV entry inh: inconclusive; VACV Venus inh: inactive; Marburg entry inh: inactive

What do the screens show for `CCOC(=O)c1cccc(NC(=O)c2cc3sccc3n2C)c1`?
HCV inh: 3.2µM; HCMV antiviral: inactive; LASV entry inh: inactive; Marburg entry inh: inactive; HCV confirm: 25µM; HCV cytotox: inactive

Screening results: PubChem BioAssay, National Center for Advancing Translational Sciences (NCATS)
